Test results as given in PubChem BioAssay (Tox21).
Inconclusive results are not listed. Where a call stands in place of a potency, no number is given. Unmarked numbers belong to inactive results. Active and inactive are the calls of the source. Calls follow the shape of the dose curve; as a rule, active = well fitted cell-killing curve with a large enough effect in the repeat runs; inconclusive = weak or mixed curves; inactive = flat fitted curve, though single readings scatter.

Assay: qHTS RealTime-Glo MT Cell Viability Assay in HepG2 cells - 8 hour (AID 1224873); also: nearly all actives have a fitted effect of over 55% in size
Settings: RealTime-Glo luminescence; series mostly up to 76.8 µM
From the text: National Center for Advancing Translational Sciences [NCATS]
NIH Chemical Genomics Center [NCGC]
U.S. Environmental Protection Agency [EPA]
National Institutes of Environmental Health Sciences [NIEHS]
National Toxicology Program [NTP]
U.S. Food and Drug Administration [FDA]
Measure of cell viability is critical in the cell-base assay. Analysis of cell viability is necessary for the characterization of cell responses to cytotoxic drugs and environmental stress. A RealTime-Glo MT Cell Viability Assay to monitor cell viability in real time of continues cell culture during 40 hours of compound treatment was used to screen Tox21 10K library compounds in HepG2 cells. The RealTime-Glo MT Cell Viability Assay is a nonlytic, homogeneous, bioluminescent method to measure cell viability in real time using a simple, plate-based method. The assay involves adding NanoLuc luciferase and a cell-permeant prosubstrate to cells in culture. Viable cells reduce the proprietary prosubstrate to generate a substrate for NanoLuc luciferase. This substrate diffuses from cells into the surrounding culture medium, where it is rapidly used by the NanoLuc Enzyme to produce a luminescent signal. The signal correlates with the number of viable cells, making the assay well suited for cytotoxicity studies.
Tox21 Assay Protocol Summary:
The mixture of HepG2 cell suspension and reagents were dispensed at 600cells/6 ul/well in 1536-well tissue culture treated black solid bottom plates using a Multidrop dispenser. After the assay plates were incubated at a 37 C/5% CO2 incubator for 5 hours, 23 nL of compounds dissolved in DMSO, positive and negative controls was transferred to the assay plate by a pintool work station. The plates were incubated at 37 C for 40 hours. The luminescence intensity were measured at 0h, 8h, 16h, 24h, 32h and 40h time points using ViewLux plate reader during compound treatment.
Potency is read from the fitted curve at half-maximal effect.

For `NCCNCCO`, which Potency is on record?
Its Potency is “inactive”.

With `CCOc1cccc(-n2cc(C(=O)N3CCN(c4cc(C(=O)O)c5ccccc5c4)CC3)nc2-c2ccc(C)cc2)c1` as the compound, how does the Potency read?
The Potency was “inactive”.

For `CN1CC(=O)N2[C@H](c3ccc4c(c3)OCO4)c3[nH]c4ccccc4c3C[C@@H]2C1=O`, which Potency is on record?
Its Potency is “inactive”.

Which Potency does the source give for `N#CCc1ccc(Cl)cc1Cl` here?
Its Potency is “inactive”.

With `CCOC(=O)c1ccc(I)cc1` as the compound, how does the Potency read?
The Potency was “inactive”.

With `Cc1cc(=O)c2c(O)c3c(O)cc(=O)c4c3c3c(cc(O)c1c23)C(C)(C)C=4O` as the compound, how does the viability change, negative = cytotoxic read?
The viability change, negative = cytotoxic was -10.2% [at 15.8 µM].

With `OCCN1CCN(CCCN2c3ccccc3Sc3ccc(Cl)cc32)CC1` as the compound, how does the Potency read?
Its Potency is 23.9 µM (active).

Which Potency does the source give for `CC1(C)[C@@H](OC(=O)CCC(=O)O)CC[C@]2(C)[C@H]3C(=O)C=C4[C@@H]5C[C@@](C)(C(=O)O)CC[C@]5(C)CC[C@@]4(C)[C@]3(C)CC[C@@H]12` here?
The Potency was “inactive”.

With `C=Cc1ccc(S(=O)(=O)O)cc1` as the compound, how does the Potency read?
The Potency was “inactive”.

Which Potency does the source give for `CC(C)Nc1cccnc1N1CCN(C(=O)c2cc3cc(NS(C)(=O)=O)ccc3[nH]2)CC1` here?
Its Potency is “inactive”.

With `C[C@@H]1CC(=O)NN=C1c1ccc(NN=C(C#N)C#N)cc1` as the compound, how does the Potency read?
The Potency was “inactive”.

With `COc1cc(C(=O)NCCCCCC(=O)O)cc(OC)c1OC` as the compound, how does the Potency read?
Its Potency is “inactive”.

Which Potency does the source give for `CCCCCC[C@@H](O)C/C=C\CCCCCCCC(=O)O` here?
The Potency was “inactive”.

For `O=C(Cn1ccnc1[N+](=O)[O-])NCCO`, which Potency is on record?
The Potency was “inactive”.

Which Potency does the source give for `CC(=O)Oc1ccc([N+](=O)[O-])cc1CCl` here?
The Potency was “inactive”.

For `CC(C)c1nc(CN(C)C(=O)N[C@H](C(=O)N[C@@H](Cc2ccccc2)C[C@H](O)[C@H](Cc2ccccc2)NC(=O)OCc2cncs2)C(C)C)cs1`, which Potency is on record?
The Potency was “inactive”.

Which Potency does the source give for `CC(=O)Nc1cc(S(=O)(=O)O)cc2cc(S(=O)(=O)O)c(N=Nc3ccccc3)c(O)c12` here?
Its Potency is “inactive”.

Which Potency does the source give for `CCCCCCCCC(CCCCCC)C(=O)O` (stereo not given) here?
The Potency was “inactive”.

Which Potency does the source give for `O=C(OCC(O)CO)c1ccccc1Nc1ccnc2cc(Cl)ccc12` (stereo not given) here?
Its Potency is “inactive”.

For `Cc1c(C)c2c(c(C)c1OC(=O)CCC(=O)OCCO)CC[C@@](C)(CCC[C@H](C)CCC[C@H](C)CCCC(C)C)O2`, which Potency is on record?
The Potency was “inactive”.

Which Potency does the source give for `O=C1Cc2cc(Cl)ccc2N1` here?
Its Potency is “inactive”.

Which Potency does the source give for `OC(CCN1CCCC1)(c1ccccc1)C1CCCCC1` (stereo not given) here?
The Potency was “inactive”.

With `NC1[C@H]2CN(c3nc4c(cc3F)c(=O)c(C(=O)O)cn4-c3ccc(F)cc3F)C[C@@H]12` (stereo not given in full) as the compound, how does the Potency read?
Its Potency is “inactive”.

For `CC(=O)c1ccc([N+](=O)[O-])cc1`, which Potency is on record?
The Potency was “inactive”.

With `CCC(=O)OC` as the compound, how does the Potency read?
Its Potency is “inactive”.

Which Potency does the source give for `CC(CO)CO` here?
The Potency was “inactive”.

With `CCOC(=O)c1ccc(C#Cc2ccc3c(c2)C(C)(C)CCS3)nc1` as the compound, how does the Potency read?
The Potency was “inactive”.

With `C=C(C)C(=O)OCCCCCCCCCCCCC` as the compound, how does the Potency read?
The Potency was “inactive”.

Which Potency does the source give for `Nc1cccc2c1CN(C1CCC(=O)NC1=O)C2=O` (stereo not given) here?
Its Potency is “inactive”.

Which Potency does the source give for `CCC(C)COC(=O)CC(C)C` (stereo not given) here?
The Potency was “inactive”.

Which Potency does the source give for `CCOC(=O)c1ccccc1C(=C1C=C(Br)C(=O)C(Br)=C1)c1cc(Br)c(O)c(Br)c1` here?
Its Potency is “inactive”.

With `Brc1cc2ccccc2c2ccccc12` as the compound, how does the Potency read?
The Potency was “inactive”.

For `COc1ncnc(NS(=O)(=O)c2ccc(N)cc2)c1OC`, which Potency is on record?
The Potency was “inactive”.

Which Potency does the source give for `CC[C@]1(O)C[C@H]2CN(CCc3c([nH]c4ccccc34)[C@@](C(=O)OC)(c3cc4c(cc3OC)N(C=O)[C@H]3[C@@](O)(C(=O)OC)[C@H](OC(C)=O)[C@]5(CC)C=CCN6CC[C@]43[C@@H]65)C2)C1` here?
The Potency was “inactive”.

Which Potency does the source give for `C(=C\c1ccccc1)/c1ccccc1` here?
Its Potency is “inactive”.

Which Potency does the source give for `CN1CCCC(n2nc(Cc3ccc(Cl)cc3)c3ccccc3c2=O)CC1` (stereo not given) here?
The Potency was “inactive”.

For `CCOC(=O)C1=C(C)NC(C)=C(C(=O)OC)C1c1cccc(Cl)c1Cl` (stereo not given), which Potency is on record?
Its Potency is 19 µM (active).

With `CC1(C)S[C@@H]2[C@H](NC(=O)C(c3ccccc3)S(=O)(=O)O)C(=O)N2[C@H]1C(=O)O` (stereo not given in full) as the compound, how does the Potency read?
The Potency was “inactive”.

For `CCC=CC#N`, which Potency is on record?
The Potency was “inactive”.

Which Potency does the source give for `Nc1ncnc2c1ncn2[C@H]1CC[C@@H](CO)O1` here?
The Potency was “inactive”.
